Measurements taken from PubChem BioAssay (NCI).
“And” between values parts separate entries of the source, which are not always exact repeats. Equal values may be shown once. This is part of a sample that, as a whole, favours compounds with a hit. Of some 79,000 tested, about 15% had one in any assay. No stated cut-off is given here; in the data, active means growth inhibition above about 70%; inactive means the rest.

What was measured:
[1] = NCI Yeast Anticancer Drug Screen. Data for the rad50 strain (AID 155);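 further: 0% = growth of vehicle-only cultures of the same strain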; conditions: S. cerevisiae rad50 strain growth inhibition; at 50.0 µM; active compounds read high
Method in brief: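 A DNA repair-deficient yeast mutant serves as the test organism; compound-induced growth inhibition is calculated against vehicle-treated cells.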

[2] = NCI Yeast Anticancer Drug Screen. Data for the mec2-1 strain (AID 157); conditions: S. cerevisiae mec2-1 strain, at 50.0 µM, active compounds read high
Method in brief: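 mec2-1 yeast strain, carrying an alteration in DNA damage repair or cell cycle control, was exposed to compounds; growth inhibition was measured relative to vehicle-treated controls.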

[3] = NCI Yeast Anticancer Drug Screen. Data for the sgs1 mgt1 strain (AID 161);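 further: 0% = growth of cultures given vehicle only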; conditions: S. cerevisiae sgs1 mgt1 strain, at 50.0 µM, active compounds read high
Method in brief: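 Yeast cells carrying a defined DNA-repair defect were exposed to test compounds. Growth inhibition was measured relative to vehicle-treated controls.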

[4] = NCI Yeast Anticancer Drug Screen. Data for the cln2 rad14 strain (AID 165);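 further: 0% = growth equal to vehicle treated cultures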; conditions: S. cerevisiae cln2 rad14 strain, at 50.0 µM, active compounds read high
Method in brief: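 Yeast carrying cln2 and rad14 alterations (cell cycle control and DNA damage repair) were exposed to compounds. Growth inhibition was measured against vehicle-treated controls.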

[5] = NCI Yeast Anticancer Drug Screen. Data for the bub3 strain (AID 167); conditions: S. cerevisiae bub3 mutant strain, at 50.0 µM, active compounds read high
Method in brief: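 Inhibition values come from growth of compound-treated mutant yeast normalised to vehicle-treated controls.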

[6] = NCI Yeast Anticancer Drug Screen. Data for the mlh1 rad18 strain (AID 175); conditions: S. cerevisiae mlh1 rad18 strain growth inhibition; at 50.0 µM; active compounds read high
Method in brief: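 Growth inhibition of the yeast strain was measured after compound exposure and expressed relative to vehicle-treated controls. The strain carries defined defects in DNA damage repair.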

Measured: growth inhibition

CC(=O)OCC1OC(n2c(=S)n(-c3ccc(C)cc3)c(=O)c3ccccc32)C(OC(C)=O)C(OC(C)=O)C1OC(C)=O (stereo unspecified)
inactive: [1] 2.2% and 32% | [2] 6.1% and 18.4% | [3] -11.1% and 15.9% | [4] 21% and 21.2% | [5] -6.65% and 14.7% | [6] -9.4% and 4.9%

C=C1C[C@]23C[C@@]1(O)CC[C@H]2[C@@]12C=C[C@H](O)[C@@](C)(C(=O)O1)[C@H]2[C@@H]3C(=O)O
inactive: [1] -20.4% and -0.7% | [2] -39.5% and -16.6% | [3] -31.1% and -1.3% | [4] 0.4% and 0.9% | [5] -51.8% and -18.1% | [6] -52.4% and -3%

O=C(O)c1cc([N+](=O)[O-])c2c(c1)P(=O)(O)c1cc(C(=O)O)cc([N+](=O)[O-])c1O2
inactive: [1] 19.9% and 10.8% | [2] -1.35% and 3.05% | [3] 7.65% and 4.55% | [4] 5.9% and 4.05% | [5] -0.6% and -2.1% | [6] 13.7% and 7.85%

COc1ccc2[nH]ccc(=O)c2c1
inactive: [1] -28.1% and 8.75% | [2] -24.3% and -0.05% | [3] -47.5% and 12.3% | [4] -4.25% and -5.6% | [5] -43% and -3.7% | [6] -18.7% and 5.95%

CC(=O)Nc1cc(NC(C)=O)c2ccccc2c1O
inactive: [1] -2.65% and 4.1% | [2] 22% and 5.85% | [3] 13.2% and 8% | [4] 6.05% and 25.1% | [5] 18.9% and 14.3% | [6] 2.7% and 6.75%

CC(=O)O[C@@H]1C[C@H](C)CC[C@H]1C(C)C
inactive: [1] 5.85% and 0.6% | [2] -9.8% and -2.35% | [3] -3.05% and -3.7% | [4] 5.8% and 23% | [5] 4.5% and -1.45% | [6] -3.4% and -0.8%

NCCCNCCSSC/C=C\CSSCCNCCCN
inactive: [1] 1.9% and -5.5% | [2] -15.6% and -4.85% | [3] 1.8% and -15.3% | [4] 1.15% and -16.8% | [5] 7.85% and -2.3% | [6] 11.3% and 1.45%

O=C1CCOC2=C1COC2=O
inactive: [1] -30.7% and 9.5% | [2] -6.05% and 17.6% | [3] -2.4% and -0.6% | [4] -25.6% and 12.3% | [5] -7.95% and 19.6% | [6] -1.2% and 16.6%

CCOC(=O)c1ccc(N=[N+]([O-])c2ccc(C(=O)OCC)cc2)cc1
inactive: [1] -10.8% and -4.1% | [2] -4.95% and -4.3% | [3] 2.8% and -7.65% | [4] -6% and -3.25% | [5] -40.5% and -19.9% | [6] -13.4% and 19.8%

COC1OC2COCOC2C(O)C1O (stereo unspecified)
inactive: [1] 16.4% and 11.6% | [2] 17.1% and 7.85% | [3] 10.9% and 1.8% | [4] -53.6% and -34.5% | [5] 14.9% and 8.8% | [6] -4.9% and 5.65%

C=CCSC1=NC(=O)C(CCCC)C(=O)N1C (stereo unspecified)
inactive: [1] 7.75% and -1.7% | [2] 2.65% and 7.25% | [3] 4.25% and 6.3% | [4] -35.5% and -24.9% | [5] -22% and 7.5% | [6] 10.8% and 7.5%

CC1OC(n2cnc3c(N)ncnc32)C(O)C1O (stereo unspecified)
inactive: [1] -3.75% and 14.4% | [2] 8.1% and -3.35% | [3] 2.5% and -12.4% | [4] -53.2% and 5.3% | [5] 0.85% and -1% | [6] -0.4% and -13.8%

O=S(=O)(O)CCO
inactive: [1] 13.6% and -1.9% | [2] -8.35% and -8.7% | [3] 20.7% and 9.75% | [4] 19.1% and 16.2% | [5] 0.3% and -3.5% | [6] 2.25% and 28%

CC(=O)c1c(-c2ccc(Cl)cc2)c(C#N)c(=S)n(C2OC(CO)C(O)C(O)C2O)c1-c1ccccc1 (stereo unspecified)
inactive: [1] 5.1% and 4.5% | [2] 1.95% and 6.1% | [3] 28.1% and 34.5% | [4] 33.1% and -7.6% | [5] -2.95% and 39.5% | [6] 56.6% and 15.9%

O=C(O)/C=C/c1ccc(Cl)cc1
inactive: [1] 16.8% and 8.15% | [2] -8.8% and -22.6% | [3] 16.8% and 2.3% | [4] -35.3% and -6.2% | [5] -3.9% and -3.4% | [6] 26.9% and 13.4%

CC1(C)CC(=O)CC(=O)C1
inactive: [1] 25.2% and 10.2% | [2] 12.8% and 3.15% | [3] -9.3% and 4.6% | [4] 18.8% and 0.85% | [5] 2.55% and 6.75% | [6] 18.6% and 6.8%

CCOC(=O)c1ccc(O)c(O)c1
inactive: [1] -23.9% and 15.5% | [2] -28.1% and 6.75% | [3] -6.65% and 4.05% | [4] -12.2% and 8.9% | [5] -11.8% and 0.7% | [6] -8.8% and -5.75%

O=C(NC(Cc1ccccc1)C(=O)O)OCc1ccccc1 (stereo unspecified)
inactive: [1] 4.2% and 0.2% | [2] 23.9% and 6.9% | [3] 12.1% and 1% | [4] -9.35% and -1.55% | [5] 20.7% and -5.15% | [6] 14.7% and 16.9%

CC(=O)c1c(-c2cccc3ccccc23)c(C#N)c(=S)n(C2OC(CO)C(O)C(O)C2O)c1-c1ccccc1 (stereo unspecified)
inactive: [1] 21.2% and 31.6% | [2] 17.9% and -8.45% | [3] 42.1% and 34.2% | [4] 25.7% and 23.8% | [5] 34.9% and 12.3% | [6] 21.6% and 24.7%

OC1CCCC(O)C1O (stereo unspecified)
inactive: [1] 1.25% and 6.1% | [2] -2.7% and -12.9% | [3] 14.1% and 9.8% | [4] -7.2% and -2% | [5] 3.9% and 20.6% | [6] -2.65% and -4.4%

COC1C(OC(C)=O)CC(=O)OC(C)C/C=C/C=C\C(O)C(C)CC(CC=O)C1OC1OC(C)C(OC2CC(C)(O)C(OC(=O)CC(C)C)C(C)O2)C(N(C)C)C1O (stereo unspecified)
inactive: [1] -0.2% and -2.9% | [2] -10.4% and -25.7% | [3] -22.6% and -34% | [4] -4.95% and 4.75% | [5] -27.1% and -30.9% | [6] -2% and -6.85%
